# Results reported in PubChem BioAssay (NCATS).
# Values without a mark were called inactive. Active and inactive are the calls of the source. No rule for the calls is given here.
# Test system: HIV-1 nucleocapsid protein NCp7 (binding to TG oligonucleotide)
# Assay: HIV Nucleocapsid (AID 346);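 also: potency is for inhibitors that block NC binding and lower polarization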
# Details: HIV-1 NC / fluorescein-TGTGTGTG probe, fluorescence polarization
# Summary of the method: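 Reagents dispensed (10 nM TG4xF, 100 nM HIV-1 NC), plates spun, compounds pin-transferred, then incubated 1 hr at room temperature before FP imaging. Buffer: Hepes pH 7.5, 250mM NaCl, 1uM ZnCl2, 100 uM TCEP, 5 mM 2-mercaptoethanol.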
# Potency is read from the fitted curve at half-maximal effect.
row,SMILES,Potency
1,Cn1cccc1C(=O)N1CCC2(CCCN(C(=O)Nc3cccc(F)c3)C2)CC1,> 20 µM
2,COc1ccccc1CN1CC[C@@]2(CCCN(C(=O)c3ccco3)C2)C1,> 20 µM
3,CN(C)C(=O)c1ccc(-c2ccc3ncnc(Nc4ccc(F)cc4)c3c2)cc1,> 20 µM
4,COc1ccccc1CCn1c(=O)c(-c2cccc(Cl)c2)nc2cncnc21,> 20 µM
5,O=C(c1ccncc1)N1CCC2(CC1)CCN(c1ccccc1)CC2,> 20 µM
6,NC(=O)c1ccccc1-c1nc(-n2ccnc2)c2ccccc2n1,> 20 µM
7,COc1ccc(Oc2ncc3nc(-c4cccs4)c(=O)n(C)c3n2)cc1,> 20 µM
8,COc1ccc(-n2c(=O)c(-c3ccc(F)c(F)c3)nc3cncnc32)cc1,> 4 µM
9,Cn1cc(-c2nc3cncnc3n(-c3ccccc3)c2=O)c2ccccc21,4.43 µM (active)
10,Cc1noc(C)c1C(=O)N1CCC2(CCN(Cc3ccc(C#N)cc3)CC2)CC1,> 20 µM
11,COCC(=O)N1CCC2(CC1)CCN(c1ccc(-c3ccccc3)cc1)CC2,> 20 µM
12,COc1ccc(Oc2ncc3nc(-c4ccc(Cl)cc4)c(=O)n(C4CC4)c3n2)cc1,> 20 µM
13,Cc1noc(C)c1-c1ccc2ncnc(NC3CCNCC3)c2c1,> 20 µM
14,CN1CCN(c2ncc3nc(-c4cc(F)cc(F)c4)c(=O)n(-c4ccccc4)c3n2)CC1,> 20 µM
15,COCCn1c(=O)c(-c2ccc(OC)cc2)nc2cnc(Oc3cccc(Cl)c3)nc21,> 20 µM
16,N#Cc1ccc(CN2CCC3(CC2)CCN(C(=O)c2ccco2)CC3)cc1,> 20 µM
17,COc1cccc(-c2nc(N3CCN(C)CC3)c3ccccc3n2)c1,> 20 µM
18,O=C(Oc1ccccc1)N1CCC2(CC1)CCN(c1ccncc1)CC2,> 20 µM
19,O=C(c1cnccn1)N1CCC2(CC1)CCN(c1ncccn1)CC2,> 20 µM
20,N#Cc1ccc(CN2CCC3(CCNCC3)CC2)cc1,> 20 µM

row,SMILES,Potency
1,N#Cc1ccc(CN2CCC3(CC2)CCN(C(=O)c2ccncc2)CC3)cc1,> 20 µM
2,COc1ccccc1-c1ccc2ncnc(NCCN3CCOCC3)c2c1,> 20 µM
3,CN1CCN(c2ncnc3ccc(-c4ccccc4C#N)cc23)CC1,> 20 µM
4,COc1ccccc1CNc1ncncc1-c1ccccc1Cl,> 20 µM
5,CN1CCN(c2ncc3nc(-c4ccccc4)c(=O)n(C)c3n2)CC1,> 20 µM
6,COCC(=O)N1CCC2(CC1)CCN(c1ccncc1)CC2,> 20 µM
7,CC(C)CN1CCC2(CC1)CCN(C(=O)c1cc(C(F)(F)F)cc(C(F)(F)F)c1)CC2,> 20 µM
8,N#CCCn1c(=O)c(-c2ccc(Cl)cc2)nc2cnc(Oc3ccccc3)nc21,> 20 µM
9,Cc1cccc(CNc2ccnc(-c3ccccc3Cl)n2)c1,> 20 µM
10,CN(C)c1ncc2nc(-c3ccc(F)cc3)c(=O)n(C[C@H]3CCCO3)c2n1,> 20 µM
11,COc1ccc2[nH]cc(CCNc3ncnc4ccc(-c5ccccc5OC)cc34)c2c1,> 20 µM
12,CN(C)C(=O)c1ccc(-c2nc(N3CCOCC3)c3ccccc3n2)cc1,> 20 µM
13,O=C(O)C1CCN(c2ncnc3ccc(-c4ccccc4C(F)(F)F)cc23)CC1,> 20 µM
14,Cn1c(=O)c(-c2cccs2)nc2cnc(Oc3ccccc3)nc21,> 20 µM
15,CCNc1ncc2nc(-c3cn(C)c4ccccc34)c(=O)n(Cc3cccc(OC)c3)c2n1,> 20 µM
16,COc1ccc(C(=O)N2CCC3(CCN(Cc4ccccc4)CC3)CC2)cc1,> 20 µM
17,CC(C)CN1CCC2(CC1)CCN(C(=O)c1ccco1)CC2,> 20 µM
18,O=c1c(-c2ccc(Cl)cc2)nc2cnc(Oc3ccccc3)nc2n1C1CC1,> 20 µM
19,COc1ccc(-c2nc3cnc(OC)nc3n(CCC#N)c2=O)cc1,> 20 µM
20,COc1ccc(CNc2ccnc(-c3cccnc3)n2)c(OC)c1,> 20 µM
